The supplement of paper PMC6522484
± gives the standard deviation of the averaged measurements.

Assays:
[1] = test system: DLD1; assay: cell viability (CellTiter-Glo) relative to plate median (fraction of plate median); higher = more viable cells; settings: 5 µM; treatment time 24 h; reporter: 7TFP
Procedure, shortened: (§1)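 Values are well luminescence normalised to the plate median, from either a firefly luciferase or a CellTiterGlo readout on parallel plates. The cells, colorectal cancer lines stably transduced with lentiviral 7TFP or TCF4/Wnt firefly luciferase reporters, were treated with library compounds at a final 5 µM for 24 h. The mean of two independent replicates is listed.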

[2] = test system: HCT116; assay: as above; settings: 5 µM; treatment time 24 h; reporter: TCF4/Wnt
Procedure, shortened: as §1

[3] = test system: SW480; assay: as above; settings: 5 µM; treatment time 24 h; reporter: 7TFP
Procedure, shortened: as §1

[4] = test system: DLD1; assay: TCF/Wnt firefly luciferase reporter signal relative to plate median (fraction of plate median); higher = higher Wnt reporter signal; settings: 5 µM; treatment time 24 h; reporter: 7TFP
Procedure, shortened: as §1

[5] = test system: SW480; assay: as above; settings: 5 µM; treatment time 24 h; reporter: 7TFP
Procedure, shortened: as §1

Compound	cell viability [1]	cell viability [2]	cell viability [3]	TCF/Wnt firefly luciferase reporter signal [4]	TCF/Wnt firefly luciferase reporter signal [5]
N=C(N)N	0.982 ± 0.025	0.95 ± 0.16	1.02 ± 0.014	0.924 ± 0.076	1.025 ± 0.0071
O=c1c(O)c(-c2ccccc2)oc2cccc(O)c12	1.03 ± 0.014	1.02 ± 0.044	1.01 ± 0.045	1.07	0.969 ± 0.021
Nc1ccn([C@@H]2O[C@H](CO)[C@@H](O)[C@@H]2O)c(=O)n1	0.987 ± 0.018	0.849 ± 0.092	1.1 ± 0.064	1.08 ± 0.11	0.968 ± 0.14
CC(=O)O[C@H]1CC[C@]2(C)[C@H]3CC=C4[C@@H]5CC(C)(C)CC[C@]5(C(=O)O)CC[C@@]4(C)[C@]3(C)CC[C@H]2C1(C)C	1.06 ± 0.05	1.11 ± 0.11	1.02 ± 0.033	1.03	1.03 ± 0.021
COc1ccc2c(c1)OC/C(=C/c1ccc(O)c(O)c1)C2=O	0.99 ± 0.043	1.01 ± 0.021	0.986 ± 0.035	0.944 ± 0.033	1.09 ± 0.078
C[C@H]1[C@H](C)CC[C@]2(C(=O)O)CC[C@]3(C)C(=CC[C@@H]4[C@@]5(C)C[C@@H](O)[C@H](O)[C@@](C)(CO)[C@@H]5[C@H](O)C[C@]43C)[C@H]12	1.01 ± 0.048	1.09 ± 0.099	0.985 ± 0.0085	0.919 ± 0.05	1.045 ± 0.0071
CN(C)[C@@H]1C(O)=C(C(N)=O)C(=O)[C@@]2(O)C(O)=C3C(=O)c4c(O)ccc(Cl)c4[C@@](C)(O)[C@H]3C[C@@H]12	1.05 ± 0.028	1.1 ± 0.085	1.02 ± 0.014	1.11 ± 0.13	0.99 ± 0.0042
COc1c2c(c(O)c3c4c(c(C)cc13)[C@@H]1O[C@@]3(C(OC)OC)O[C@@H]1[C@@](O[C@H]1CC(O)[C@@](O)(C(C)=O)C(C)O1)(O4)[C@@]3(O)Cn1cnc3nc(N)[nH]c(=O)c31)C(=O)C(O)CC2O[C@H]1CC(C)(O)[C@H](OC(C)=O)C(C)O1 (stereo not given in full) [Gutingimycin]	0.932 ± 0.022	0.966 ± 0.0057	0.946 ± 0.059	0.87 ± 0.14	0.898 ± 0.07
NS(=O)(=O)c1cc2c(cc1C(F)(F)F)NC(Cc1ccccc1)NS2(=O)=O (stereo not given)	0.992 ± 0.04	0.969 ± 0.058	0.9875 ± 0.0035	0.836 ± 0.075	0.885 ± 0.064
CCCNC(C)C(=O)Nc1ccccc1C (stereo not given)	1 ± 0.013	0.972 ± 0.096	1.03 ± 0.028	0.912 ± 0.028	0.96 ± 0.03
O=C(O)CCCC[C@@H]1CCSS1 (racemic)	1.06 ± 0.071	1.01	0.986 ± 0.035	0.856 ± 0.032	0.96 ± 0.023
C=CC[S+]([O-])C[C@H](N)C(=O)O (stereo not given in full)	0.984 ± 0.018	0.903 ± 0.079	0.96 ± 0.016	0.986 ± 0.091	1.05 ± 0.042
CC(=O)O[C@]1(C(C)=O)CC[C@H]2[C@@H]3C=C(C)C4=CC(=O)CC[C@]4(C)[C@H]3CC[C@@]21C	0.988 ± 0.088	0.971 ± 0.037	0.984 ± 0.037	1.03 ± 0.086	1 ± 0.04
NCCCS(=O)(=O)O	0.999 ± 0.044	0.993 ± 0.052	0.974 ± 0.011	0.969 ± 0.14	1.11 ± 0.05
Oc1c(Cl)cc(Cl)c(Cl)c1Cc1c(O)c(Cl)cc(Cl)c1Cl	0.934 ± 0.021	1.03 ± 0.1	1.02 ± 0.028	1.34 ± 0.18	1.15 ± 0.021
COC1=CC(=O)c2c(O)c3c(c(O)c2C1=O)OC1(Oc2c(cc4cc(C)oc(=O)c4c2O)C2OC21)C3O (stereo not given) [Griseorhodin A]	1.09 ± 0.11	1.01 ± 0.04	1.05 ± 0.021	0.925 ± 0.057	1.01 ± 0.014
CO[C@H]1[C@H](O)[C@@H](O)[C@H](O)[C@H](O)[C@H]1O	0.981 ± 0.018	0.953 ± 0.026	1.03 ± 0.014	1.11 ± 0.13	1.1 ± 0.092

Compound	cell viability [1]	cell viability [2]	cell viability [3]	TCF/Wnt firefly luciferase reporter signal [4]	TCF/Wnt firefly luciferase reporter signal [5]
Oc1cc2c(cc1O)C1c3ccc(O)c(O)c3OCC1(O)C2 (stereo not given)	1.03 ± 0.028	1.04 ± 0.028	1 ± 0.023	0.944 ± 0.035	1.04 ± 0.035
O=C(Cc1ccccc1)NO	1.03 ± 0.028	0.878 ± 0.13	1 ± 0.027	0.789 ± 0.064	0.869 ± 0.014
O=c1cc(CO)occ1O [Kojic acid (Biofocus)]	0.943 ± 0.08	1.02 ± 0.083	0.994 ± 0.093	1.21 ± 0.13	1.12 ± 0.035
CC(=O)O[C@H]1CC[C@@]2(C)[C@H](CC[C@@H]3[C@@H]2CC[C@]2(C)[C@@H]4[C@H](C[C@@H]32)O[C@]2(CC[C@@H](C)CO2)[C@H]4C)C1	1.01 ± 0.028	0.979 ± 0.1	0.977 ± 0.0014	0.836 ± 0.043	0.941 ± 0.083
COc1ccc(C(Cl)=C(c2ccc(OC)cc2)c2ccc(OC)cc2)cc1	1.01 ± 0.044	1.12 ± 0.05	0.978 ± 0.032	0.915 ± 0.19	0.877 ± 0.17
C[C@H]1[C@H]2CC[C@H]3[C@@H]4CC=C5C[C@@H](N(C)C)CC[C@]5(C)[C@H]4CC[C@]23CN1C	0.896 ± 0.0042	0.783 ± 0.14	0.984 ± 0.021	0.9855 ± 0.00071	1.05
C[C@]12C=CC(=O)C=C1CC[C@@H]1[C@@H]2[C@@H](O)C[C@@]2(C)[C@H]1CC[C@]2(O)C(=O)CO	1.01 ± 0.014	1.09 ± 0.035	1.04 ± 0.069	1.03 ± 0.035	1.04 ± 0.088
COC(=O)C1=CO[C@@H](O[C@@H]2O[C@H](CO)[C@@H](O)[C@H](O)[C@H]2O)[C@H]2[C@@H]1C(=O)C[C@@H]2C	1.03 ± 0.067	0.992 ± 0.083	0.982 ± 0.026	1.08 ± 0.064	1.06 ± 0.021
CCC(O)CC1CCC(C(C)C(=O)OC(C)CC2CCC(C(C)C(=O)O)O2)O1 (stereo not given) [Bonactin]	0.944 ± 0.027	0.941 ± 0.11	0.974 ± 0.0014	0.962 ± 0.054	0.87 ± 0.12
COc1cc(C(C)=O)cc(OC)c1O	1.03	0.922 ± 0.086	1.01 ± 0.018	0.946 ± 0.1	0.958 ± 0.012
O=C(O)CCNC(=O)c1ccccc1	1.04 ± 0.035	1.035 ± 0.0071	1 ± 0.026	0.972 ± 0.0099	1.005 ± 0.0071
CC(C)NC[C@@H](O)COc1cccc2ccccc12	1.09 ± 0.057	1.06	1.11 ± 0.11	1.01 ± 0.021	1.01 ± 0.05
O=C(Nc1ccccc1)Nc1ccccc1	1.02 ± 0.13	0.996 ± 0.048	1.05 ± 0.092	1.2 ± 0.11	1.01 ± 0.04
O=C(c1c[nH]c2ccccc12)C(O)CO (stereo not given) [1-(3-Indolyl)-2,3-dihydroxypropan-1-one]	0.989 ± 0.072	1.02 ± 0.06	0.966 ± 0.046	1.12 ± 0.028	1 ± 0.079
CC1(C)C=Cc2cc3ccc(=O)oc3cc2O1	0.979 ± 0.087	1 ± 0.043	1.04 ± 0.042	1.21 ± 0.13	1.165 ± 0.0071
CC(C)C[C@@H](NC(=O)[C@H](C)NC(=O)CNC(=O)[C@@H](NC=O)C(C)C)C(=O)N[C@@H](C)C(=O)N[C@@H](C(=O)N[C@H](C(=O)N[C@H](C(=O)N[C@@H](Cc1c[nH]c2ccccc12)C(=O)N[C@H](CC(C)C)C(=O)N[C@@H](Cc1c[nH]c2ccccc12)C(=O)N[C@H](CC(C)C)C(=O)N[C@@H](Cc1c[nH]c2ccccc12)C(=O)N[C@H](CC(C)C)C(=O)N[C@@H](Cc1c[nH]c2ccccc12)C(=O)NCCO)C(C)C)C(C)C)C(C)C	0.939 ± 0.13	0.903 ± 0.061	0.613 ± 0.072	0.885 ± 0.043	0.488 ± 0.077
